# Compounds with a hit are over-represented: about 7.6% of the library has one in this group of screens.
# MCF10A rereplic = DNA re-replication induction in MCF 10a cells; Potency, µM (series often up to 46.1 µM), actives largely listed as activators; hit rate 2.9% among 350,000; MCF 10A DNA re-replication, Hoechst nuclear intensity, 48 h; further: nearly all actives have a fitted effect of over 50% in size
# KB-3-1 cytotox = kills parental KB-3-1 adenocarcinoma cells; Potency, µM (titrated, usually from 46.1 µM), hits mostly cytotoxic; KB-3-1 viability, CellTiter-Glo ATP luminescence, 72 h; hit rate 1.4% among 400,000; further: nearly all actives have a fitted effect of over 60% in size
#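 Screening of KB-3-1 cells (DMEM, 10% FBS, phenol-red free) ran from lowest to highest compound concentration; after 72 h at 37 °C viability was read luminescently and curves fitted.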
# SW480 rerep = inducers of DNA re-replication in SW480 colon cancer cells | SW480 DNA re-replication, Hoechst DNA content imaging, 48 h | Potency, µM (doses to about 46.1 µM), actives largely listed as activators | hit rate 1.8% among 340,000 | AID 624297; further: nearly all actives have a fitted effect of over 55% in size
#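 First, 250 cells per well were seeded. Next, compound or vehicle (23 nL) was pinned in, plates sat 48 hr at 37 C. Finally Hoechst was added for 40 min before fluorescence scanning.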
# hERG WT inh = inhibitors of human wildtype KCNH2 potassium channel | activity change, % at 1.84 µM | Q12809 | hit rate 0.37% among 340,000 | U2OS, BacMam KCNH2, thallium flux FluxOr; active compounds read low;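 active means maximum activity change below -70%; inconclusive means maximum activity change between -70% and -50%; inactive means maximum activity change above -50%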
# Target sequence (Q12809 whole entry, looked up): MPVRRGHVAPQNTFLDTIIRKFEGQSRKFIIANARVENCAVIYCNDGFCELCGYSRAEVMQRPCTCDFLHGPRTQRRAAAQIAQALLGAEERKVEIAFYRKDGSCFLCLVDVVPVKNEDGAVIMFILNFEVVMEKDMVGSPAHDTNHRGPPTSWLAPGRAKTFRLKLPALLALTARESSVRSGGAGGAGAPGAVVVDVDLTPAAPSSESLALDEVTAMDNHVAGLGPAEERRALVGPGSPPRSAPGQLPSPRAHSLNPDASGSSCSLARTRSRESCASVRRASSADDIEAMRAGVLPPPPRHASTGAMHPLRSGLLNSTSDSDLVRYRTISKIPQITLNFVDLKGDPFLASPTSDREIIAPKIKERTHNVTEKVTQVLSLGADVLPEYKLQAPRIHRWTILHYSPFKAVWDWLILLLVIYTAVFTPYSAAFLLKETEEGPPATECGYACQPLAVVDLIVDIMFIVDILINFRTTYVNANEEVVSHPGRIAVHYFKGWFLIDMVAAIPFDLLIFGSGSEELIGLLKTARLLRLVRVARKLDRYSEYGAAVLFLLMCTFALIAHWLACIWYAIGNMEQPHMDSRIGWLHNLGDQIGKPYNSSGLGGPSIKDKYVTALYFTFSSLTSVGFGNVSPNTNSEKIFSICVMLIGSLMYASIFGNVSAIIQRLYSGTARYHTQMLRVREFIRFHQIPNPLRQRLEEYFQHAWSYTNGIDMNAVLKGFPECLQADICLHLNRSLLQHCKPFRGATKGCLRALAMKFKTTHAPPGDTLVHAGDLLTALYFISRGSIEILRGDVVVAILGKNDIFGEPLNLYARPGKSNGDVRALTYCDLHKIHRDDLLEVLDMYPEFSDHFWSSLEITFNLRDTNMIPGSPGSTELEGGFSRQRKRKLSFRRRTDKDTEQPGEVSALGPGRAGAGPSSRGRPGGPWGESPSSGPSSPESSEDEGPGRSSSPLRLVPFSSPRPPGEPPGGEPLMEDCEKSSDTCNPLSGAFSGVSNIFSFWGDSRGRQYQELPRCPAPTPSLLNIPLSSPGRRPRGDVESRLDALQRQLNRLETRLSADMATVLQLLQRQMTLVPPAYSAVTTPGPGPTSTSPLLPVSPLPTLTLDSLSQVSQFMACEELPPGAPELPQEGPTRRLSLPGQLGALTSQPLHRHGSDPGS
#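 U2OS cells transduced with wild-type KCNH2 virus are loaded with FluxOr dye for 45 min, and thallium flux is measured in kinetic reads before and after stimulation buffer. Rate constants are normalized to DMSO controls.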
# KB-V1 cytotox = kills drug-selected multidrug resistant KB-V1 cells; Potency, µM (titrated, usually from 46.1 µM), usual class: cytotoxic; KB-V1 MDR cells viability, CellTiter-Glo, 72 h; AID 1347076; hit rate 3.4% among 400,000; further: nearly all actives have a fitted effect of over 60% in size
#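 Compound-treated KB-V1 multidrug-resistant cells, 72 h, 37 degrees C; viability by CellTiter-Glo. Fitted qHTS curves give the values.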
# KCNH2 3.1 inh = KCNH2 3.1 (human) potassium channel inhibition | U2OS KCNH2 3.1, thallium flux FluxOr; active compounds read low | activity change, % (tested at about 1.8 µM) | hit rate 0.95% among 340,000 | AID 720553;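 active means maximum activity change below -70%; inconclusive means maximum activity change from -70% to -50%; inactive means maximum activity change above -50%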;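 further: thallium influx rate constant from kinetic fluorescence after stimulation buffer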
#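 We transduce U2OS cells with the mutant 3.1 virus, culture them overnight, load FluxOr with Red40 quencher for 45 min, then add stimulation buffer and read kinetically for 2 min to derive a normalized rate constant.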
# Hits are given with their value; n = inactive; u = inconclusive; x = no result shown; ! = not confirmed by another sample. Unless noted, the call rests on the fitted dose curve; in most records, active means well fitted curve in the direction sought with a large enough effect; inconclusive means small, poorly fitted or top-dose-only effect, or another doubt; inactive means no such curve, though single readings can be large; an effect the other way counts as inactive or inconclusive.
SMILES,MCF10A rereplic,KB-3-1 cytotox,SW480 rerep,hERG WT inh,KB-V1 cytotox,KCNH2 3.1 inh
CCOc1ccc(NC(=O)CSc2ncc3c(n2)-c2ccc(Cl)cc2N(Cc2ccccc2)S3(=O)=O)cc1,x,n,x,x,n,x
Cc1ccc2[nH]c3c(=O)n(CC(=O)N(C)c4cc(Cl)ccc4C)ncc3c2c1,x,n,x,x,n,x
O=C(/C=C/c1ccc(S(=O)(=O)N2CCOCC2)cc1)NC(=S)Nc1ccc(Cl)cc1Cl,16.4µM,n,u,n,n,n
COCCCn1c(=N)c(C(=O)NC2CCCC2)cc2c(=O)n3cccc(C)c3nc21,x,n,x,x,n,x
O=C(CSc1nc(Nc2ccccc2)nc(N2CCOCC2)n1)Nc1ccccc1Cl,u,n,u,n,14.6µM,n
CO[C@H]1OC2O[C@@]3(C)CC[C@H]4[C@H](C)CC[C@@H]([C@H]1C)[C@@]24OO3 (some centres undefined),n,x,u,x,x,x
C=CCN(CC=C)Cc1c(O)ccc2c(=O)c(-c3ccccc3)coc12,21µM,n,u,n,n,n
O=C(Nc1ccc(F)c(S(=O)(=O)N2CCOCC2)c1)C1CCCCC1,n,n,n,n,18.4µM,n
CCc1ccccc1NS(=O)(=O)c1ccc2[nH]cc(C(=O)NC3CCCC3)c(=O)c2c1,u,14.6µM!,n,n,u,n
COc1cc(-c2noc(C)c2/C=C/c2cccc([N+](=O)[O-])c2)cc(OC)c1OC,u,2.9µM,u,n,5.8µM,n
O=C1C=CC(=O)N1c1ccc2c(c1)C(NC(=O)C(F)(F)F)c1ccccc1-2 (centres undefined),u,x,8.2µM,n,x,n
Cc1c2c(cc3c1[nH]c1ccccc13)C=NCC2,20.6µM,u,u,n,u,n
O=C1CCN(c2ccc([N+](=O)[O-])cc2F)CC1,n,n,n,n,n,n
COc1ccc(-c2nc(-c3ccc4c(c3)OCO4)[nH]c2-c2ccc(OC)cc2)cc1,u,n,u,n,21µM,n
CCOc1ccc(Oc2ccccc2NC(=O)CCc2nc3ccccc3c(=O)[nH]2)cc1,x,n,x,n,u,n
CC(=O)Nc1ccc(NC(=O)CN2C(=O)CN(C)C(=O)c3ccccc32)cc1,x,n,x,x,n,x
COc1ccccc1NS(=O)(=O)c1cc([N+](=O)[O-])ccc1N/N=C/c1c[nH]c2ccccc12,8.2µM,u,u,n,u,n
OC(CN1CCCCCC1)CN(c1ccccc1)c1ccccc1 (centres undefined),n,u,n,n,n,u
O=S1(=O)CC(O)C(NCc2cccnc2)C1 (centres undefined),5.17µM,n,2.06µM,n,n,n
Cc1cc(=O)c2c([nH]1)c(C)cc1[nH]c(C)c(C)c12,n,u,9.2µM,n,n,n
Cc1ccc(C)c(Nc2cc(C(=O)NC3CCCC3)c3ccccc3n2)c1,x,n,x,x,n,x
CCCN(CCC)C1=CC(=[N+]2CCCC2)CC(C)(C)C1,n,2.6µM,n,n,n,n
COC(=O)C1=CN(c2ccc(Oc3ccccc3)cc2)C(N)=C(C#N)C1c1ccccc1 (centres undefined),x,n,x,x,u,x
O=C(NCc1ccc(Cl)cc1Cl)c1cccc(N2CCCS2(=O)=O)c1,x,n,x,x,n,x
CC(C)Cc1ccc(C(C)CC2=CCC(CN(C)C)C2=O)cc1 (centres undefined),6.5µM,u,u,n,u,n
SMILES,MCF10A rereplic,KB-3-1 cytotox,SW480 rerep,hERG WT inh,KB-V1 cytotox,KCNH2 3.1 inh
Clc1ccc(-c2nc(NCCN3CCOCC3)c3ccccc3n2)cc1,u,n,u,n,4.11µM,n
Nc1ncnc2c1ncn2C1O[C@H](CO)[C@@H](O)[C@@H]1O (some centres undefined),n,n,n,n,n,n
COc1ccc(-c2cc(C#N)nc(NN)n2)cc1,u,u,n,n,n,n
CCN(CC)c1ccc2cc(C#N)c(=O)oc2c1,n,n,n,n,n,n
COC(=O)c1c(NC(=O)c2ccc([N+](=O)[O-])o2)sc2c1CCN(C(C)C)C2,2.9µM,6.5µM,2.3µM,n,15µM,n
CNC(=O)COC(=O)/C=C/c1cn(-c2ccccc2)nc1-c1ccc(C)o1,n,n,n,n,n,n
COc1cc(C(=O)N2c3ccccc3CC2C)cc(OC)c1OC (centres undefined),n,u,n,n,18µM,n
O=C(CCC(=O)N1CCOc2ccc(Cl)cc21)NCc1ccccc1,n,n,n,n,n,n
COc1ccc(/C=N/Nc2nc(-c3ccc(Cl)cc3)cc(C(F)(F)F)n2)c(OC)c1,n,n,n,n,n,n
COc1ccc(S(=O)(=O)N2CCOCC2)cc1NC(=O)CN1C(=O)NC2(CCC(C)CC2)C1=O (centres undefined),x,n,x,n,n,n
O=C(Nc1nc(-c2ccccc2)c(-c2ccccc2)s1)c1ccc(S(=O)(=O)N2CCCC2)cc1,n,u,n,n,4.11µM,n
Cc1ccc(S(=O)(=O)Nc2ccccc2CNc2ncc(Br)cc2Br)cc1,n,u,u,n,2.9µM,-94
CC1CC(C)CN(C(=S)Nc2ccc(OC(F)F)cc2)C1 (centres undefined),n,n,n,n,21µM,n
Cc1cc(Cl)ccc1NC(=O)c1ccc2c(c1)CCN2S(C)(=O)=O,n,n,n,n,n,n
Cc1ccc(CNC(=O)C2CCC(=O)N(Cc3cccc(F)c3)C2)s1 (centres undefined),x,n,x,n,n,n
CCN1C(=O)/C(=C/C=C2\C=CN(CC)c3ccccc32)SC1=S,n,n,n,n,u,n
CC(C)(O)C#Cc1ccc([C@@H]2C[C@H]3CN(c4ccccc4)C(=O)[C@]34CCCN24)s1,u,u,8.2µM,n,n,n
Oc1ccc(/C=N/N=C(c2ccccc2)c2ccccc2)c(O)c1O,21µM,u,n,n,n,n
CCOc1cc(C2NN=C(c3ccc(C)cc3)S2)ccc1O (centres undefined),18.4µM,n,n,n,u,n
COc1ccc(NC(=O)COc2ccccc2Cc2ccccc2)cn1,n,u,n,n,u,n
CC1CCCN(C(=O)COC(=O)c2cc(Br)ccc2O)C1 (centres undefined),n,x,n,n,x,n
COc1ccc(N(CC(=O)Nc2ccc(OC)cc2OC)S(=O)(=O)c2ccccc2)cc1,u,n,u,n,u,n
O=C(Cn1c(COc2ccccc2)nc2ccccc21)Nc1cc(Cl)cc(Cl)c1,12µM,n,n,n,n,n
Cc1ccc(CN2CCN(CC(=O)N=Nc3c(O)[nH]c4ccccc34)CC2)cc1,u,n,n,u,u,-72
CCn1ccnc1C(O)c1ccccc1OC (centres undefined),13µM,n,18µM,n,n,n
O=C(c1cccc(Cl)c1)N1CCN(CCc2ccccn2)CC1,x,n,x,x,n,x
O=C(NCc1ccco1)c1ccc2nc([C@@H]3O[C@H](CO)[C@H](O)[C@H](O)[C@H]3O)[nH]c2c1,x,n,x,x,n,x
CC(C(=O)Nc1ccc2c(c1)OCO2)N(C)CC(=O)Nc1ccccc1Cl (centres undefined),n,n,n,n,n,n
